Common to all, as to test: PBM binding z-score (relative to random genomic background probes); higher = stronger binding; sequences stand for … in GC…GCGATTGACAGCGTAGAATGAAGG
In test [1] the test system is FXR:RXRa (NR concentration 270 nM, RXRa partner concentration 90 nM). The procedure, abridged:
(§1)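 Custom Agilent 4×180K protein-binding microarrays carried double-stranded probes. Their 34-nt variable regions held direct-repeat seeds, single-nucleotide variants, half-site ablations and random human genomic background sequences. Arrays were incubated 1 h with ligand-free nuclear receptor dimers in PBS pH 7.4, 2% milk, 0.02% Triton X-100, 1 mM DTT, 0.2 mg/mL BSA and 0.4 mg/ml salmon testes DNA. Antibodies against each partner (one per run) detected binding, and scanned fluorescence was regression-normalized. Binding z-scores use random background probes as reference.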

Test [2] relates to LXRa:RXRa (NR concentration 270 nM, RXRa partner concentration 90 nM). In a few lines: as §1
For test [3], the system named is LXRa homodimer (NR concentration 270 nM). In a few lines:
as §1

Test [4] concerns LXRb:RXRa (NR concentration 270 nM, RXRa partner concentration 90 nM). In a few lines: as §1
Test [5] has as its system LXRb homodimer (NR concentration 270 nM). The procedure, abridged: as §1
The test system of test [6] is PPARa:RXRa (NR concentration 270 nM, RXRa partner concentration 90 nM). The procedure, abridged: as §1
Test [7] relates to PPARg:RXRa (NR concentration 180 nM, RXRa partner concentration 90 nM). In a few lines:
as §1

The test system of test [8] is PPARg:RXRa 270nM:90nM, anti-RXR (NR concentration 270 nM, RXRa partner concentration 90 nM). In a few lines: as §1
The test system of test [9] is PPARg:RXRa 30nM:10nM, anti-RXR (NR concentration 30 nM, RXRa partner concentration 10 nM). In a few lines:
as §1

Test [10] concerns PPARg:RXRa 90nM:30nM, anti-RXR (NR concentration 90 nM, RXRa partner concentration 30 nM). In a few lines:
as §1

Test [11] has as its system PPARg:RXRa DBDmut IVT, anti-RXR (DBD mutation: RXRa K156A/R161A, NR concentration 270 nM, RXRa partner concentration 90 nM). In a few lines:
as §1

In test [12] the test system is PPARg:RXRa IVT, anti-PPARg (NR concentration 270 nM, RXRa partner concentration 90 nM). The procedure, abridged: as §1
Test [13] concerns PPARg DBDmut:RXRa IVT, anti-PPARg (DBD mutation: PPARg1 K132A/R137A, NR concentration 270 nM, RXRa partner concentration 90 nM). In a few lines: as §1
Test [14] has as its system PPARg DBDmut IVT, anti-PPARg (DBD mutation: PPARg1 K132A/R137A, NR concentration 270 nM). The procedure, abridged:
as §1

Test [15] relates to PPARg homodimer (NR concentration 180 nM). The procedure, abridged:
as §1

Test [16] concerns PXR:RXRa (NR concentration 270 nM, RXRa partner concentration 90 nM). In a few lines:
as §1

Test [17] has as its system PXR homodimer (NR concentration 270 nM). In a few lines: as §1
Test [18] deals with RARa:RXR (NR concentration 270 nM, RXRa partner concentration 90 nM). In a few lines: as §1
The subject of test [19] is RARa homodimer (NR concentration 270 nM). The procedure, abridged: as §1
Test [20] has as its system RARb:RXRa (NR concentration 270 nM, RXRa partner concentration 90 nM). The procedure, abridged: as §1

On to CCTACTGGGCCAAAAAGGTCATTTATGCCGATAA, for which the PBM binding z-score in test [1] was 3.57; in test [2] it was 4.05; in [3] it was 4.05; in [4], 4.58; in test [5] it was 0.674; in test [6], 4.48. The PBM binding z-score in test [7] was 3.08; in [8], 3.67; in test [9], 1.23; in test [10] it was 2.79; in test [11] it was 3.34; in test [12], 3.95. For the same sequence, the PBM binding z-score was 0.881 in test [13]; -0.177 in test [14]; 3.37 in [15]; 4.67 in test [16]; 3.36 in test [17]; 4.88 in test [18]. Also, the PBM binding z-score in test [19] is 1.02; in [20] it was 3.7.
Take CCTAGCAGGCCAATCTGGGTCACTGAAGGCTTGA: the PBM binding z-score in test [1] was 1.19; in [2], 1.16; in [3] it was -0.588; in test [4], 0.364; in test [5], -1.38; in [6] it was 3.01. Moreover, the PBM binding z-score in [7] came out at 1.75; in test [8], 2.55; in test [9], 0.263; in test [10] it was 1.81; in test [11] it was 4.44; in test [12], 5.17. Further, the PBM binding z-score was 0.524 in test [13]; 0.356 in test [14]; 0.812 in test [15]; 0.783 in test [16]; -0.752 in test [17]; 1.67 in test [18]. Besides, the PBM binding z-score in [19] was -0.428; in [20], 1.64.
On to CATACTGGGCCATTCAGAGGTCATTGATCATATG, for which the PBM binding z-score is 3.03 in test [1]; 4.44 in test [2]; 6.31 in [3]; 3.86 in [4]; 0.861 in [5]; 3.77 in [6]. In addition, the PBM binding z-score came out at 2.37 in test [7]; 3.13 in [8]; 1.18 in test [9]; 2.26 in [10]; 3.86 in test [11]; 3.89 in [12]. Further, the PBM binding z-score in [13] was 1.19; in test [14], 0.509; in [15], 2.57; in test [16], 4.82; in test [17] it was 2.58; in [18], 4.36. The PBM binding z-score in test [19] turned out to be 0.758; in test [20], 3.14.
As for CATACAGGGTCAGCTAGGCCATAGTAGGGACGGC, the PBM binding z-score in test [1] was 4.59; in test [2], 3.07; in test [3], -0.118; in test [4], 2.31; in test [5], 0.267; in [6], 4.32. In addition, the PBM binding z-score in test [7] was 3.69; in test [8], 2.95; in test [9], 1.21; in test [10], 1.9; in [11], 0.879; in test [12] it was 2.3. Further, the PBM binding z-score in test [13] is 0.763; in test [14], 0.466; in test [15] it was 1.7; in test [16] it was 2.69; in [17], 0.334; in test [18], 3.47. The values for the PBM binding z-score in test [19] and in test [20] were 0.85 and 4.01, respectively.
In the case of ACTAGTTGGTCAGCTCAGGTCACACACAATTCGG, the PBM binding z-score in test [1] was found to be 1.73; in test [2], 1.66; in [3], 1.68; in test [4], 1.95; in test [5], 0.675; in [6], 2.03. Besides, the PBM binding z-score in [7] is 1.04; in test [8], 0.796; in [9] it was -0.0327; in test [10] it was 0.521; in [11] it was 1.24; in test [12], 2.1. For the same sequence, the PBM binding z-score in [13] turned out to be 0.448; in [14] it was 1.3; in test [15], 1.64; in test [16], 3.54; in test [17], 0.961; in test [18] it was 2.58. Also, the figures for the PBM binding z-score in [19] and in [20] were 1.11 and 2.7, respectively.
As to TAGCCTAGGCCATGCGGGCCAGTATAGTGTCGGC, the PBM binding z-score in test [1] is -0.771; in [2], -1.17; in test [3], -0.671; in test [4] it was -1.47; in [5], -1.47; in test [6], -0.776. Further, the PBM binding z-score in [7] was -0.313; in [8], -1.06; in test [9], -0.847; in [10], -1.18; in test [11] it was -0.849; in test [12] it was -0.0851. The PBM binding z-score was -0.949 in test [13]; -1.38 in test [14]; -1.26 in [15]; -0.956 in test [16]; -1.02 in [17]; -0.877 in [18]. Moreover, the PBM binding z-score was -1.18 in test [19] and 0.00206 in [20].
